The structures appear in SMILES notation. Screen size: about 310,000 compounds; about 1,200 (0.39%) were called active. Not all results are given here. Entries with a potency or affinity are not part of this list. Values without a mark were called inactive. No rule for the calls is given here.

The target of the experiment is Large T antigen (Simian virus 40) (UniProt P03070). Put plainly: SV40 large T antigen inhibitors, biochemical (AID 1903). To be noted: SV40 large T antigen ATPase/helicase inhibition assay; at 20 µM; active compounds read high.
Large T antigen (Simian virus 40), sequence (P03070 whole entry, looked up): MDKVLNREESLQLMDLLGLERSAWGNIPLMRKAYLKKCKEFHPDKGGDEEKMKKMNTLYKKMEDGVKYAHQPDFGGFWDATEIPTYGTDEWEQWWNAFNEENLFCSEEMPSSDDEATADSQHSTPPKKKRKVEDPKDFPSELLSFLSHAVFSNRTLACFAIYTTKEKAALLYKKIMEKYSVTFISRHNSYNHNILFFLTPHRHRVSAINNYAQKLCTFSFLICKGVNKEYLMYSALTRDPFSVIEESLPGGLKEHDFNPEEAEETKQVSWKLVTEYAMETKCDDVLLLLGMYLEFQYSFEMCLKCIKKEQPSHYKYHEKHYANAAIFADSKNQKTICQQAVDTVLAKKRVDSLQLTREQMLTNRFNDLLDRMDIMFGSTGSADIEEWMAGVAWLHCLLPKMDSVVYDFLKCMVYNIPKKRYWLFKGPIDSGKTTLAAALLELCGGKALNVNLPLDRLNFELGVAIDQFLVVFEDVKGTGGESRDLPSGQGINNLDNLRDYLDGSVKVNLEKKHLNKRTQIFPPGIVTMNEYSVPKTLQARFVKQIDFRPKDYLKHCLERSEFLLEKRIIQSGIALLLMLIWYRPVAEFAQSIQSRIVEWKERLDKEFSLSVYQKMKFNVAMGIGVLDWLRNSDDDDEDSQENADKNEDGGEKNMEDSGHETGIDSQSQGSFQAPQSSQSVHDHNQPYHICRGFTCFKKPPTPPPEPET
For the compound `CN(CC(=O)Nc1cccc(F)c1)C(=O)c1cccc(S(=O)(=O)N2CCN(c3ccccc3)CC2)c1`, the inhibition is 6.82%.
For the compound `Cc1ccc(NC2=C([N+](=O)[O-])CS(=O)(=O)C2)cc1`, the inhibition is 2.4%.
For `O=[N+]([O-])C1=C(Nc2cccc3ccccc23)CS(=O)(=O)C1`, the inhibition is 0.61%.
In the case of `Cc1ccc(/C=C2/NC(=O)N(Cc3ccc(Br)cc3)C2=O)o1` it was 9.48%.
Consider `COC(=O)C1=C(C)N(Cc2ccc(OC)cc2)C(=O)/C1=C\c1ccco1`, for which the inhibition was 10.5%.
Turning to `COc1ccc(CN2C(=O)c3ccccc3C2=O)cc1`, the inhibition was 5.14%.
For the compound `O=C1/C(=C/c2cccnc2)SC(=S)N1c1ccc(F)cc1`, the inhibition was 21.6%.
For `O=C1N/C(=C/c2ccc(N3CCOCC3)cc2)C(=O)N1Cc1ccc(F)cc1`, the inhibition is 3.08%.
In the case of `Cc1ccc(/C=C2/NC(=O)N(Cc3ccccc3)C2=O)o1` it was 9.41%; in that of `O=C1N/C(=C\c2ccsc2)C(=O)N1Cc1ccc(F)cc1`, 5.82%; in that of `O=C1/C(=C\c2cccnc2)SC(=S)N1c1ccc(F)cc1`, 9.19%.
With `COc1cccc(C(=O)COc2ccc(NC(=O)c3cccs3)cc2)c1`, the inhibition was -1.46%.
`Cc1nn(-c2ccccc2)c(N)c1N=Nc1ccc(Cl)cc1`: the inhibition was 5.29%.
For `CC(=O)NCCCc1nc2ccccc2n1Cc1cc(C)ccc1C`, the inhibition was 2.29%.
`O=C(CN1C(=O)/C(=C/c2ccccc2)SC1=S)NC1CCS(=O)(=O)C1` (stereo not given): the inhibition was 15.6%.
On to `O=C(CCN1C(=O)/C(=C/c2cccs2)SC1=S)Nc1ccc(C(=O)O)c(O)c1`, for which the inhibition was 35%.
As for `O=C(CCCN1C(=O)/C(=C/c2ccccc2)SC1=S)Nc1ccc(C(=O)O)c(O)c1`, the inhibition was 11.4%.
With `O=C(CCCN1C(=O)/C(=C\c2ccco2)SC1=S)Nc1ccc(O)cc1C(=O)O`, the inhibition is 83.1%.
The figure for `O=C(CN1C(=O)S/C(=C\c2cccs2)C1=O)Nc1ccc(C(=O)O)c(O)c1` is 13.4%.
On to `O=C(CN1C(=O)/C(=C/c2ccccc2Cl)SC1=S)NC1CCS(=O)(=O)C1` (stereo not given), for which the inhibition is 14.6%.
Regarding `COc1ccccc1/C=C1\SC(=S)N(CCC(=O)Nc2ccc(C(=O)O)c(O)c2)C1=O`, the inhibition was 22.1%.
`O=C(CCCN1C(=O)/C(=C\c2ccccc2)SC1=S)Nc1ccc(O)cc1C(=O)O`: the inhibition was 11.7%.
Consider `COC(=O)COc1ccc2occ(C(C)=O)c2c1`, for which the inhibition is -0.85%.
Consider `COC(=O)c1[nH]c2ccc(F)cc2c1NC(=O)Nc1ccc(OC)cc1`, for which the inhibition was 11.4%.
In the case of `CN1CCN(C(=O)CSc2nnc(COc3ccccc3)o2)CC1` it was 6.15%.
On to `Cc1ccc2oc3nc(C)c(C(=O)Nc4cccc(C(F)(F)F)c4)cc3c(=O)c2c1`, for which the inhibition was 2.24%.
In the case of `Clc1ccc(/C=N/N2CCCCC2)cc1`, the inhibition is 5.46%.
With `Cc1cc(NC(=O)C(=O)c2c(C)[nH]c3ccccc23)no1`, the inhibition was 3.99%.
In the case of `CCOc1ccc2nc(NC(=O)CC3Oc4ccccc4NC3=O)sc2c1` (stereo not given) it was 7.51%; in that of `O=C(COC(=O)c1ccccc1SCC(=O)N1CCCC1)NC1CCCCC1`, 7.38%; in that of `CC1(C)CC(=O)C/C(=N/NC(=O)COc2ccc3ccccc3c2Br)C1`, 8.99%.
Consider `C/C(CC(=O)Nc1ccc2c(c1)OCCO2)=N\NC(=O)Cc1ccccc1`, for which the inhibition is 9.69%.
For `CC(C(=O)Nc1ccc(O)cc1C(=O)O)N1C(=O)/C(=C\c2cccs2)SC1=S` (stereo not given), the inhibition is 38.1%.
For the compound `CCN(C(=O)C(C)N1C(=O)/C(=C/c2ccco2)SC1=S)C1CCS(=O)(=O)C1` (stereo not given), the inhibition is 33.8%.
On to `O=C(CCCN1C(=O)/C(=C/c2cccs2)SC1=S)Nc1ccc(O)c(C(=O)O)c1`, for which the inhibition is 29.5%.
With `O=C(CCCN1C(=O)/C(=C\c2ccco2)SC1=S)Nc1ccc2ccccc2c1`, the inhibition is 18.2%.
In the case of `Cc1ccc2nc(N3CCN(c4ccccc4)CC3)c(C=O)c(=O)n2c1` it was 3.59%; in that of `CCn1cc(S(=O)(=O)CC(=O)N2CCc3ccccc32)c2ccccc21`, 16.3%; in that of `COCC(C)n1c(SCc2nc(N)nc(Nc3ccccc3C)n2)nc2ccccc2c1=O` (stereo not given), 23%.
In the case of `COc1cccc(N2C(=O)/C(=C\c3cccs3)NC2=S)c1`, the inhibition is 24%.
Turning to `COc1cccc(/C=C2\C(=O)N(c3cccc(C)c3)C(=O)c3ccccc32)c1`, the inhibition was 11%.
`COc1cccc(/C=C2/C(=O)NN(c3ccccc3)C2=O)c1`: the inhibition is 26.6%.
`COc1cccc(NCc2ccc([N+](=O)[O-])s2)c1`: the inhibition is 20.9%.
As for `COc1ccc(NC(=O)CCNC(=O)c2ccco2)cc1OC`, the inhibition was 0.95%.
Take `O=C(O)C1CCCN1C(=O)Nc1ccccc1` (stereo not given): the inhibition was 4.07%.
Turning to `CN1CCN(CC(=O)O)CC1`, the inhibition is 17.9%.
Take `COc1ccc2c(c1)[nH]c1c(=O)n(CCC3=CCCCC3)cnc12`: the inhibition is 9.61%.
In the case of `CCOC(=O)N1CCC(Nc2ccc(N3C(=O)C4CCCCC4C3=O)cc2[N+](=O)[O-])CC1` (stereo not given) it was 10.6%; in that of `COC(=O)CCc1ccc(O)cc1`, 4.8%.
For the compound `COc1ccc(C(=O)CCc2ccccc2)c(O)c1`, the inhibition was 7.01%.
Regarding `Cc1ccsc1CNC(=O)c1c(-c2ccccc2)noc1C`, the inhibition was 2.94%.
The figure for `O=C1CNC(=S)N1CCc1ccc(Cl)cc1` is 6.29%; for `O=C1CNC(=S)N1CCCc1ccccc1` it is 5.18%; for `COc1ccc(-c2cc(C(F)(F)F)nc(SCC(=O)NCCCN3CCOCC3)n2)cc1` it is 9.25%.
In the case of `CN1C(=O)NC(c2ccc(O)cc2)C2=C1CN(c1ccccc1)C2=O` (stereo not given), the inhibition is 6.82%.
`Cc1ccc(N2CC3=C(C2=O)C(c2ccccc2)NC(=O)N3C)cc1` (stereo not given): the inhibition was 5.38%.
With `Cc1nnc2n(-c3ccccc3)c(=O)c3c4c(sc3n12)COC(C(C)C)C4` (stereo not given), the inhibition was 5.27%.
In the case of `CSc1nnc2n(-c3ccc(C)cc3)c(=O)c3c4c(sc3n12)COC(C(C)C)C4` (stereo not given), the inhibition was 10.7%.
Turning to `Cc1nnc2n(Cc3ccccc3)c(=O)c3c4c(sc3n12)COC(C(C)C)C4` (stereo not given), the inhibition is 7.22%.
The figure for `CN1CCc2c(sc3c2c(=O)n(-c2ccccc2)c2n[nH]c(=S)n32)C1` is 25.6%.

Broadly, the inhibition is the change of the read-out against control, counted positive when it falls.
